PubChem BioAssay AID504832 (National Center for Advancing Translational Sciences (NCATS), 2011)
Among all 310,000 compounds or so, about 18,000 (5.8%) were called active. Not shown: some 22% with an inconclusive outcome. Calls come from the whole dose curve; as a rule, active = well fitted inhibition curve with a large enough effect; inconclusive = small, poorly fitted or top-dose-only effect, or another doubt; inactive = no such curve, though single readings can be large or run the other way. The list comes from a sample in which actives are over-represented; it also holds similar structures and randomly drawn compounds. Entries that show only a call come without a potency.

Assay: Primary qHTS for delayed death inhibitors of the malarial parasite plastid, 48 hour incubation
Conditions: P. falciparum luciferase growth in erythrocytes; series mostly up to 28.7 µM
Procedure, shortened: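 Luciferase-expressing P. falciparum in infected erythrocytes (2% hematocrit, 0.1% parasitemia final) in RPMI 1640/0.5% Albumax were exposed to compound for 48 hours at 37 C, 5% CO2; growth read as luminescence.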
Potency is the fitted concentration of half-maximal effect.

| Compound | Potency |
| --- | --- |
| O=C(c1ccccc1F)N1CCN(S(=O)(=O)c2ccc(Br)cc2)CC1 | inactive |
| COc1cccc(CNC(=O)C2CCCN(S(=O)(=O)N3CC(C)CC(C)C3)C2)c1 (stereo unspecified) | inactive |
| O=C(/C=C/c1ccccc1[N+](=O)[O-])OCC(=O)N1CCCC1 | inactive |
| O=C(Cc1ccc([N+](=O)[O-])cc1)Nc1ccc(C(=O)N2CCOCC2)cc1 | inactive |
| CCCOc1ccc(N/C=C/C(=O)C(C)(C)C)cc1 | inactive |
| CCOCc1c(C(=O)N2CCN(Cc3ccc(Br)s3)CC2)oc2ccccc12 | 13.1 µM (active) |
| O=C(Cc1ccccc1F)NC1CCSc2ccccc21 (stereo unspecified) | inactive |
| CCN1CCN(Cc2c(O)ccc3c(=O)c(-c4ccc(OC)c(OC)c4)c(C(F)(F)F)oc23)CC1 | 7.38 µM (active) |
| CC(C)Cn1c(=O)c2ccccc2n2c(CCC(=O)NCc3ccccn3)nnc12 | inactive |
| COc1ccc(NC(=O)CN2C(=O)COc3ccc(S(=O)(=O)N4CCOCC4)cc32)c(OC)c1 | inactive |
| Cc1nn(C(C)C(=O)NCCC2=CCCCC2)c(=O)c2nn(-c3ccccc3)c(C)c12 (stereo unspecified) | inactive |
| CS(=O)(=O)c1ccccc1C(=O)Nc1ccc2sccc2c1 | inactive |
| COCC(=O)Nc1c(C(=O)N2CCCC2)oc2ccccc12 | inactive |
| O=C1c2ccccc2C(=O)N1c1cccc2ccccc12 | inactive |
| CCN(CC)S(=O)(=O)c1ccc(Cl)c(C(=O)NCCN2CCOCC2)c1 | inactive |
| COc1ccc(N2CCN(C(=O)C3CCN(C(=O)c4ccccc4Cl)CC3)CC2)cc1 | inactive |
| COc1ccc(N(C(=O)c2cccnc2)S(=O)(=O)c2ccc(OC)c(OC)c2)cc1 | inactive |
| Cc1cc(Nc2ccc(C(=O)N3CCCCC3)cc2)c2cccc(C)c2n1 | inactive |
| Cn1c(CCC(=O)Nc2ccccc2F)nnc1SCC(=O)Nc1ccccc1Cl | inactive |
| CCOc1cc(N2CCOCC2)c(OCC)cc1NC(=O)COc1cccc2cccnc12 | 3.29 µM (active) |
| COc1c(C)cc(C(=O)C2CCCN(S(=O)(=O)c3c(C)noc3C)C2)cc1C (stereo unspecified) | 9.28 µM (active) |
| O=CN1CCN(C(=O)c2ccc3c(c2)OCO3)CC1 | inactive |

| Compound | Potency |
| --- | --- |
| COc1cc(C(=O)NCC2(c3ccccc3)CCCC2)ccc1OC(C)C | 14.7 µM (active) |
| COc1ccc(CNC(=O)c2cc(=O)c3c(C)cc(C)cc3o2)cc1 | inactive |
| O=C(NCCc1ccc(C(F)(F)F)cc1)c1ccc2c(c1)OCO2 | inactive |
| CS(=O)(=O)Nc1ccc(C2=NN(S(C)(=O)=O)C(c3cccs3)C2)cc1 (stereo unspecified) | inactive |
| COc1ccc(CNC(=O)CSc2n[nH]c(N)n2)cc1OC | inactive |
| CN(C)C(=O)N=NC(=O)N(C)C | inactive |
| COc1ccc(NC(=O)CCC(=O)Nc2cc(OC)c(NC(=O)c3ccco3)cc2OC)c(OC)c1 | inactive |
| CCOc1ccc(S(=O)(=O)N2CCN=C2Cc2ccccc2)cc1C | inactive |
| CCOC(=O)c1nnn2c1nc(N1CCN(c3ccccc3)CC1)c1ccccc12 | 5.22 µM (active) |
| O=C1C=C(c2cc(C(F)(F)F)cc(C(F)(F)F)c2)C[C@@H](c2ccc3c(c2)OCO3)C1 | 8.28 µM (active) |
| COc1cccc(/C=N/Nc2cc(C)nc(-c3ccccc3O)n2)c1O | 3.7 µM (active) |
| Cc1cccc(-n2c(SCC(=O)Nc3cccc(S(=O)(=O)NC4=NCCCCC4)c3)nc3ccccc3c2=O)c1C | 13.1 µM (active) |
| Cc1ccc(S(=O)(=O)N(C)CC(=O)NCCc2c[nH]c3ccccc23)cc1 | inactive |
| Cc1cccn2c(=O)c3cc(C(=O)NCC4CCCO4)c(=N)n(Cc4ccc(F)cc4)c3nc12 (stereo unspecified) | 9.28 µM (active) |
| CCN(CC)C(=O)CC(c1ccc2c(c1)OCO2)c1c(OC)cc(OC)c2c(-c3ccccc3)cc(=O)oc12 (stereo unspecified) | 11.7 µM (active) |
| COc1ccc(NC(=O)c2cc(-c3cc(OC)c(OC)c(OC)c3)nc3ccccc23)c(OC)c1 | 5.22 µM (active) |
| O=C(/C=C\c1cn(-c2ccccc2)nc1-c1cccs1)N1CCOCC1 | inactive |
| COC(=O)C1C(=O)NCC1c1ccc(OC)cc1 (stereo unspecified) | inactive |
| Cc1ccccc1N1CCN(CCCN2C(=O)C3CCCCN3C2=O)CC1 (stereo unspecified) | inactive |
| CCNC(=O)N1CCCC(C(=O)c2ccc(-c3ccccc3)cc2)C1 (stereo unspecified) | inactive |
| O=C(COC(=O)Cc1ccccc1F)NNC(=O)c1ccc(Cl)cc1 | inactive |
| Cc1ccnc(N2CCCC(C(=O)NC3CC3)C2)n1 (stereo unspecified) | inactive |

| Compound | Potency |
| --- | --- |
| Cn1c(C(=O)NCCN2CCc3ccccc3C2)cc2c(=O)[nH]c3ccccc3c21 | 13.1 µM (active) |
| CCCNC(=S)N1CCC(NC(=O)c2ccc(OC)cc2)CC1 | inactive |
| COc1ccc(/C=C2/C(=O)N(c3ccccc3)N=C2C)c(OC)c1 | inactive |
| COc1ccc(CCNC(=O)CN2CCC(n3nnc4cc(F)ccc43)CC2)cc1OC | 7.38 µM (active) |
| CN(C)S(=O)(=O)c1ccc(C(=O)NCC2(N3CCOCC3)CCCCC2)cc1 | inactive |
| Cc1nn(C)cc1S(=O)(=O)N1CCN(c2ccc(F)cc2)CC1 | inactive |
| CC(=O)N1CCCc2cc(S(=O)(=O)N3CCCC(C(=O)NCc4ccc(Cl)cc4)C3)ccc21 (stereo unspecified) | inactive |
| CS(=O)(=O)N1CCCC(C(=O)Nc2ccccc2C(F)(F)F)C1 (stereo unspecified) | inactive |
| Cc1ccccc1Nc1nc(-c2cccnc2)cs1 | inactive |
| O=C(c1cc2cc(Br)cc(Br)c2oc1=O)N1CCOCC1 | inactive |
| CC(NCc1cccs1)C(=O)Nc1cc(Cl)cc(Cl)c1 (stereo unspecified) | inactive |
| CCc1ccc(Oc2coc3cc(O)ccc3c2=O)cc1 | inactive |
| Cc1ccc(C)c(OCc2cc(C(=O)N3CCN(c4cnccn4)CC3)no2)c1 | inactive |
| CCCC(=O)Nc1nnc(-c2ccccc2)o1 | inactive |
| O=c1oc2c(CN3CCCCC3)c(O)ccc2c2c1CCCCC2 | 2.94 µM (active) |
| Cc1ccc2[nH]cc(CCNC(=O)C3CCCCC3)c2c1 | inactive |
| O=C(CCl)NNc1nc(-c2ccccc2)c2cc(Cl)ccc2n1 | inactive |
| COc1cnc(-c2ccccn2)nc1Oc1ccc(C(C)(C)C)cc1 | 1.65 µM (active) |
| COc1cc2ccccc2cc1C(=O)Nc1ccncc1 | inactive |
| O=C(NCC1CCCO1)c1ccc(S(=O)(=O)Nc2ccc(F)cc2)cc1 (stereo unspecified) | inactive |
| COc1cc(C(=O)OCC(=O)NC(C)CCc2ccccc2)cc(OC)c1OC (stereo unspecified) | inactive |
| CCCOc1ccc(C(=O)NCCc2ccccc2)cc1 | inactive |

| Compound | Potency |
| --- | --- |
| CCCc1c(C(=O)N/N=C(\C)CCc2ccc(OC)cc2)nnn1-c1nonc1N | inactive |
| Cc1ccc(C(=O)CNc2ccc(F)cc2)cc1 | inactive |
| COc1cccc(CNn2cn[nH]c2=S)c1OCc1ccccc1 | 10.4 µM (active) |
| O=c1c2cc([N+](=O)[O-])ccc2nc2n1CCC2 | inactive |
| CCOC(=O)C(C)n1cnc2c(nnn2-c2ccc(F)cc2)c1=O (stereo unspecified) | inactive |
| O=C(Nc1ccon1)c1sc2ccccc2c1Cl | inactive |
| O=C(c1[nH]ncc1-c1ccc(Cl)cc1)C1CO1 (stereo unspecified) | 7.38 µM (active) |
| COc1cccc(CNC(=O)CCC2CCCN(C(=O)c3ccc(F)c(Cl)c3)C2)c1 (stereo unspecified) | inactive |
| COc1cccc(C(=O)Nc2cccnc2)c1OC | inactive |
| COc1cccc(C(=O)NNS(=O)(=O)c2ccc(F)cc2)c1 | inactive |
| Cc1c(O)c(C)c2c(c1O)C(=O)C[C@@H](c1ccccc1)O2 | 13.1 µM (active) |
| CC(Sc1nnc(CNC(=O)c2ccccc2F)n1C)C(=O)Nc1nccs1 (stereo unspecified) | inactive |
| Cc1ccccc1NC(=O)c1ccccc1NS(=O)(=O)c1cccc2cccnc12 | inactive |
| COc1ccc(NC(=O)CCn2ccnc2)c(OC)c1 | inactive |
| Cc1ccc(N(CC(=O)NC2CCCCC2)C(=O)CCCC(=O)Nc2ccccn2)c(C)c1 | inactive |
| CCOC(=O)c1sc2nc(SC)nc(-c3ccccc3)c2c1N | inactive |
| COc1ccc(C(CNC(=O)c2ccc(S(=O)(=O)Nc3ccccc3F)cc2)N(C)C)cc1 (stereo unspecified) | inactive |
| O=C(C1CC(=O)N(c2ccc(F)cc2)C1)N1CCN(c2ccccc2)CC1 (stereo unspecified) | inactive |
| CC(C)N(C(=O)c1ccc(-c2ccccc2F)cc1)C(C)C | 10.4 µM (active) |
| O=C(CCCN1C(=O)/C(=C\c2ccccc2)SC1=S)Nc1ccccc1O | inactive |
| O=C(NC1CCCCC1)c1cc([N+](=O)[O-])ccc1N1CCOCC1 | inactive |
| O=C(CSc1nc2ccccc2c(=O)n1CCCO)NC1CC1 | inactive |

| Compound | Potency |
| --- | --- |
| CC(=O)c1c(C)[nH]c(C(=O)OCC(=O)Nc2c(C)cccc2C)c1C | inactive |
| COCCNc1cc(NCCOC)c([N+](=O)[O-])cc1[N+](=O)[O-] | inactive |
| O=C(c1cccc(S(=O)(=O)N2CCOCC2)c1)N1CCOCC1 | inactive |
| NS(=O)(=O)c1ccc(N=Nc2c(O)[nH]c3ccc(Br)cc23)cc1 | inactive |
| CC1CCCCC12NC(=O)N(CC(=O)Nc1ccc(S(=O)(=O)Nc3ncccn3)cc1)C2=O (stereo unspecified) | inactive |
| COc1cc(C(=S)NC2CCCCC2)ccc1O | 10.4 µM (active) |
| COc1ccc2c(c1)c1nc3n(c(=O)c1n2CC(=O)Nc1ccccc1)CCS3 | inactive |
| Cc1nn(CC(=O)N2CCCCC2)c(=O)c2nn(-c3ccccc3)c(C)c12 | inactive |
| COc1ccc(N2CCC(N3CCN(C)C(CCO)C3)CC2)cc1 (stereo unspecified) | inactive |
| CC(C)N(C(=O)Cn1cc(S(=O)(=O)CC(=O)N2CCOCC2)c2ccccc21)C(C)C | inactive |
| Cc1ccccc1NC(=O)C1CCN(C(=O)NC2CCCCC2)CC1 | inactive |
| CC1(c2nnc(Cc3ccccc3)o2)CC(c2ccccc2F)=NO1 (stereo unspecified) | inactive |
| CCOc1ccc(-c2cc(C)[n+](CCN(CC)CC)c(-c3ccc(OCC)cc3)c2)cc1 | 0.329 µM (active) |
| COC(=O)c1cnc(Nc2cc(C)ccc2OC)c2ccccc12 | 10.4 µM (active) |
| Cc1cccc(-c2nc(CS(=O)CC(=O)NC(C)CCc3ccccc3)c(C)o2)c1 (stereo unspecified) | inactive |
| CCCCn1c(CN2CCN(CCO)CC2)nc2ccccc21 | inactive |
| COc1ccc(C(=O)NCc2ccc(C)cc2)cc1S(=O)(=O)N1CCCC1 | inactive |
| COC(=O)C1=C(C)N(C)C(=S)NC1c1ccccc1 (stereo unspecified) | inactive |
